# This is a sample that favours compounds with a hit; in the whole collection about 19% have one here.
# TDP1 cell noCPT – qHTS for Inhibitors of human tyrosyl-DNA phosphodiesterase 1 (TDP1): qHTS in cells in absence of CPT. 420,000 tested, 15% active. Potency, µM (titrated, usually from 46.2 µM), without a hit: top-dose activity change, negative = growth inhibition, actives largely listed as inhibitors. AID 686978, 2013. DT40 Tdp1-/- hTDP1 cells, no CPT, ATP luminescence, 48 h; note: potency is the fitted concentration of half-maximal effect; % is set by controls: 0 for no effect and ±100 for the full control effect; nearly all actives have a fitted effect of over 55% in size
#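 DT40 Tdp1-/-;hTDP1 cells, no CPT (DMSO vehicle only), 400 cells/well; compounds pin-transferred; ≥48 hr, 37 °C; CellTiter-Glo 30 min RT dark, luminescence read.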
# HepG2 viability – counter-screen for TGF-b inhibitors: cytotoxicity in HepG2 cells; 410,000 tested, 0.76% active; HepG2 CAGA-GFP viability, ATP luminescence, 18 h; AID 588856; Potency, µM (highest dose often 46.1 µM), for inactives: at the highest dose activity change, negative = cytotoxicity, most hits filed as cytotoxic; note: potency is the fitted concentration of half-maximal effect
#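 CellTiter-Glo luminescence gave cytotoxicity after 18 hours at 37 degrees C. The cells were HepG2 CAGA-GFP in 1% FBS DMEM, stimulated with 500 pg/mL TGF-beta after compound addition. %Activity was normalised to no-cell wells (complete cell-killing) and DMSO (no toxicity), and curves were fitted and classified.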
# ASM inhibitor – human S-ASM enzyme inhibition; P17405; placental ASM, HMU-PC fluorogenic substrate, 60 min; Potency, µM (titrated, usually from 57.5 µM), without a hit: at the highest dose activity change, negative = inhibition, hits mostly inhibitors; 340,000 tested, 0.006% active; AID 504937; note: potency is the fitted concentration of half-maximal effect
# Target sequence (P17405 47-631 limits assumed): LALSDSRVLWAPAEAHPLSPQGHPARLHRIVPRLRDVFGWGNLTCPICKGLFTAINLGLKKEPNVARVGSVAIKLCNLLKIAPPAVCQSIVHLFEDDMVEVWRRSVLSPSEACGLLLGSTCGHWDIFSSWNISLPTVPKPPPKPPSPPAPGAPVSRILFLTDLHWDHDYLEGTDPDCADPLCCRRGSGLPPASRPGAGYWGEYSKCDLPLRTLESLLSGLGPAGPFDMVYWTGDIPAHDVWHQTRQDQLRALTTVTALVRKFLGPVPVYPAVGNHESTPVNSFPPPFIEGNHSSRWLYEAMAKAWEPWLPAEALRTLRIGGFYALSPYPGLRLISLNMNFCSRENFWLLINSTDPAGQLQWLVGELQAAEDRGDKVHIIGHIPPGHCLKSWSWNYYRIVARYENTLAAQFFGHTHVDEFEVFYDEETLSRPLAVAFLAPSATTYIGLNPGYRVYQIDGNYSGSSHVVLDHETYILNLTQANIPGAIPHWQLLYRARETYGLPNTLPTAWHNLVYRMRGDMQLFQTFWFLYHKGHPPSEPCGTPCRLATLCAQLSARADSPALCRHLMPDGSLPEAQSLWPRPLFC
#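 Fluorescence read-out (Ex 386 nm, Em 447 nm) after stopping the reaction at pH 10. Enzyme: ASM from human placenta; substrate HMU-PC0, 9 uM final; 60 min, 37 °C. Compound preincubation 10 min, ambient temperature.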
# IL1B secr inh – blocks inflammasome-driven IL-1 beta release | 360,000 tested, 4.7% active | AID 743279 | activity change, % at 57.5 µM | THP-1 LPS/ATP IL-1B secretion, AlphaLISA, 16 h; hits give low values; in the data active = activity change below about -50%; inconclusive = mostly about -30% to -49%; note: % is set by controls: 0 for no effect and ±100 for the full control effect
#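 THP-1 cells pretreated 1 hr with compounds (up to 57.5 uM final), then stimulated with LPS (250 ng/mL final) plus ATP (1.25 mM final); secreted IL-1B measured by AlphaLISA after 16 hr, decreased signal indicating inhibition.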
# TGFb inhibitor – TGF-b pathway inhibition. HepG2 CAGA-GFP TGF-b/SMAD3 reporter, GFP fluorescence, 18 h; TGF-beta stimulated, 500 pg/mL final. Potency, µM (top dose mostly 46.1 µM), for inactives: top-dose activity, negative = inhibition, hits mostly inhibitors. 410,000 tested, 1.2% active. AID 588855; note: potency is the fitted concentration of half-maximal effect; % is set by controls: 0 for no effect and ±100 for the full control effect; nearly all actives have a fitted effect of over 65% in size
#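 Read-out: total well GFP (ex488/em500-530) summed from mean per-cell fluorescence. Cells: HEPG2 CAGA-GFP, 1% FBS DMEM, 18 h at 37 degrees C with 500 pg/mL final TGF-beta. Unstimulated wells served as the full-inhibition control; stimulated DMSO wells = 0%.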
# TDP1 cell CPT – DT40-hTDP1 cell growth loss with CPT; AID 686979; Potency, µM (titrated, usually from 46.2 µM), inactives show top-dose activity change, negative = growth inhibition, actives largely listed as inhibitors; chicken DT40 Tdp1-/-;hTDP1 cells + 20 nM CPT, ATP luminescence, 48 h; 420,000 tested, 12% active; note: potency is the fitted concentration of half-maximal effect; % is set by controls: 0 for no effect and ±100 for the full control effect; nearly all actives have a fitted effect of over 55% in size
#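 Cell growth measured by CellTiter-Glo luminescence after a minimum 48 h, 37 C compound exposure with 20 nM CPT in Tdp1-knockout DT40 cells stably expressing hTDP1, seeded 400/well; qHTS titration format.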
# Numbers without * were called inactive; ? = inconclusive; / = no result shown; ! = not active in a repeat. Unless noted, calls come from the whole dose curve; as a rule, active = well fitted curve in the direction sought with a large enough effect; inconclusive = small, poorly fitted or top-dose-only effect, or another doubt; inactive = no such curve, though single readings can be large; an effect the other way counts as inactive or inconclusive.
SMILES,TDP1 cell noCPT,HepG2 viability,ASM inhibitor,IL1B secr inh,TGFb inhibitor,TDP1 cell CPT
Cc1ccccc1NC(=O)c1cc(-c2ccccc2)n(CCCN2CCOCC2)c1C,-0.4%,9.6%,3.1%,-5.4,2.6%,-2.2%
Cc1nn(CC(C)C)c(Cl)c1C(=O)NC1CCCCC1,-12.2%,21.2%,5.9%,0.7,-2.0%,7.4%
CC1CC[C@@]2(NC1)O[C@@H]1C[C@H]3C4CC=C5C[C@@H](O)CC[C@]5(C)C4CC[C@]3(C)[C@H]1[C@@H]2C (stereo partly specified),-24.1%,/,/,/,/,11.8%
CCCCCCCCCCCCOCCOCCOCCOCCOCCOCCOCCOCCOCCO,6.68µM*,/,/,/,/,6.68µM*
CCOC(=O)[C@]12Cc3ccccc3[C@H]1N(C(C)C)C(=O)c1cc(OC)ccc12,14.6µM*,/,/,-116.1*,/,23.1µM*
Cc1cnc[nH]1,?,-4.8%,-3.7%,-22.7,9.1%,1.9%
CC1(C)CC(CCNCc2ccc3c(c2)OCO3)(Cc2ccccc2)CCO1 (stereo unspecified),18.4µM*,-26.7%,-0.1%,-96.4*,7.9%,?
COC(=O)C1=C(c2c(C)noc2C)C[C@@H]2CC[C@H]1N2C(=O)NCCNC(C)=O,-11.5%,-4.5%,4.1%,7.0,14.0%,-3.4%
Cc1csc2nc(COC(=O)c3ccccc3NC(=O)c3ccc(F)cc3)cc(=O)n12,?,-9.6%,/,/,-0.9%,?
COC(C)C(O)(C(=O)OC1=CCN2CC[C@H](O)[C@H]12)C(C)C (stereo partly specified),21.1µM*,/,/,/,/,10.6µM*
CCOc1ccc(-n2c(/C=C/c3ccccc3)nc3ccccc3c2=O)cc1,?,-15.4%,/,/,-17.4%,?
C[C@H]1COC(=O)[C@@H](Cc2ccc(F)cc2)CC/C=C/C[C@@H](CC(=O)N(CCO)Cc2ccccc2)C(=O)N1,23.1µM*,-11.8%,-2.6%,4.3,-12.7%,13µM*
Cc1ccccc1NC(=O)Cc1nc(COC(=O)c2cc([N+](=O)[O-])ccc2N)cs1,?,-20.2%,-0.1%,-4.4,4.1%,-1.7%
Cc1cc(-n2c(/C=C/c3cccs3)nc3ccccc3c2=O)ccc1Br,23.1µM*,-10.2%,/,/,-1.7%,14.6µM*
COC(=O)C1=C(c2cccc(Cl)c2)C[C@@H]2CC[C@H]1N2C(=O)N1CCCC1,7.31µM*,-22.5%,2.8%,4.8,?,8.2µM*
Cc1ccccc1NC(=NCCCN1CC1)Nc1ccccc1C,5.17µM*,-19.9%,16.9%,?,-17.1%,2.06µM*
COc1ccccc1-c1nc2c(c(SCc3cccc(Cl)c3)n1)Cc1c(CO)cnc(C)c1O2,18.4µM*,3.3%,/,/,-7.0%,9.2µM*
COC(=O)C1=C(c2ccc(S(C)(=O)=O)cc2)C[C@@H]2CC[C@H]1N2C(=O)N1CCCCC1,-18.5%,15.4%,-2.0%,-4.1,10.2%,-27.1%
O=[N+]([O-])c1ccc(F)c([N+](=O)[O-])c1,?,/,/,/,/,5.6%
CCC(c1nnnn1Cc1ccccc1)N1CCC2(CC1)C(=O)NCN2c1ccccc1 (stereo unspecified),?,2.6%,/,17.7,?,?
